Data taken from PubChem BioAssay AID1159580 (chemical genetic matrix, 2015).
“And” between values parts separate entries of the source, which are not always exact repeats. Equal entries are not always repeated. The campaign covered roughly 5,500 compounds. About 2,000 (36%) were called active. About 18% were inconclusive and are not listed. Cut-off read from the data, not from the text of the source: active = normalized growth mostly below about 0.91 (no sharp cut-off); inconclusive = no clear call, values can overlap the other calls; inactive = mostly above about 0.92. This is one part of the list.

Assay: chemical genetic growth profiling, strain panel (AID 1159580);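 note: tested at 20 µM; growth read once vehicle control cultures reached saturation at 30 °C; 1 = growth at the plate median or of vehicle wells; lower values mean less growth of the strain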
Settings: S. cerevisiae deletion strains, growth OD

Measured: normalized growth

C[N+](C)(C)CC(=O)[O-]
inactive: locus YAL013W, strain DEP1, stronger effect = lower value 0.992 | locus YAL021C, strain ccr4, stronger effect = lower value 0.993 | locus YAL026C, strain drs2, stronger effect = lower value 0.983 | locus YAL030W, strain snc1, stronger effect = lower value 1 | locus YBL061C, strain skt5, stronger effect = lower value 0.978 | locus YBR009C, strain hhf1, stronger effect = lower value 1 | locus YBR021W, strain FUR4, stronger effect = lower value 1.16 | locus YBR023C, strain chs3, stronger effect = lower value 0.998 | locus YBR171W, strain sec66, stronger effect = lower value 0.981 | locus YBR229C, strain ROT2, stronger effect = lower value 0.993 | locus YBR231C, strain swc5, stronger effect = lower value 0.969 | locus YBR279W, strain paf1, stronger effect = lower value 0.997 | locus YCL011C, strain gbp2, stronger effect = lower value 0.982 | locus YCL016C, strain dcc1, stronger effect = lower value 1 | locus YCL029C, strain bik1, stronger effect = lower value 0.982 | locus YCL061C, strain MRC1, stronger effect = lower value 0.972 | locus YCL069W, strain vba3, stronger effect = lower value 0.997 | locus YCR088W, strain abp1, stronger effect = lower value 0.996 | locus YDL005C, strain med2, stronger effect = lower value 0.959 | locus YDL035C, strain GPR1, stronger effect = lower value 0.994 | locus YDL040C, strain nat1, stronger effect = lower value 0.988 | locus YDL074C, strain BRE1, stronger effect = lower value 0.949 | locus YDL101C, strain DUN1, stronger effect = lower value 0.998 | locus YDL134C, strain PPH21, stronger effect = lower value 1.01 | locus YDL185W, strain tfp1, stronger effect = lower value 0.95 | locus YDL192W, strain arf1, stronger effect = lower value 0.985 | locus YDR001C, strain nth1, stronger effect = lower value 0.957 | locus YDR069C, strain doa4, stronger effect = lower value 0.955 | locus YDR101C, strain arx1, stronger effect = lower value 0.969 | locus YDR137W, strain rgp1, stronger effect = lower value 1.02 | locus YDR150W, strain NUM1, stronger effect = lower value 0.981 | locus YDR159W, strain sac3, stronger effect = lower value 0.978 | locus YDR162C, strain NBP2, stronger effect = lower value 0.996 | locus YDR195W, strain ref2 0.974 | locus YDR297W, strain sur2, stronger effect = lower value 0.994 | locus YDR318W, strain mcm21, stronger effect = lower value 0.992 | locus YDR334W, strain swr1, stronger effect = lower value 0.939 | locus YDR335W, strain msn5, stronger effect = lower value 0.964 | locus YDR388W, stronger effect = lower value 0.997 | locus YDR392W, strain spt3, stronger effect = lower value 1 | locus YDR502C, strain sam2, stronger effect = lower value 0.986 | locus YEL003W, strain gim4, stronger effect = lower value 0.99 | locus YEL037C, strain rad23, stronger effect = lower value 0.989 | locus YEL061C, strain CIN8 (second series), stronger effect = lower value 0.992 | locus YEL061C, strain CIN8, stronger effect = lower value 0.996 | locus YER015W, strain faa2, stronger effect = lower value 0.993 | locus YER016W, strain bim1, stronger effect = lower value 1.02 | locus YER110C, stronger effect = lower value 0.985 | locus YER111C, strain swi4, stronger effect = lower value 0.992 | locus YER155C, strain BEM2 (second series), stronger effect = lower value 0.987 | locus YER155C, strain BEM2, stronger effect = lower value 0.996 | locus YER167W, strain BCK2, stronger effect = lower value 0.993 | locus YFR010W, strain ubp6, stronger effect = lower value 0.958 | locus YGL078C, strain dbp3, stronger effect = lower value 0.998 | locus YGL086W, strain mad1, stronger effect = lower value 1.01 | locus YGL167C, strain pmr1, stronger effect = lower value 0.978 | locus YGL173C, strain kem1, stronger effect = lower value 1 | locus YGL227W, strain vid30, stronger effect = lower value 0.968 | locus YGL240W, strain doc1, stronger effect = lower value 0.981 | locus YGL248W, strain PDE1, stronger effect = lower value 0.989 | locus YGL253W, strain hxk2, stronger effect = lower value 0.962 | locus YGR078C, strain PAC10, stronger effect = lower value 0.955 | locus YGR135W, strain pre9, stronger effect = lower value 0.984 | locus YGR229C, strain SMI1, stronger effect = lower value 0.979 | locus YGR252W, strain gcn5, stronger effect = lower value 1.19 | locus YHR013C, strain ard1, stronger effect = lower value 0.992 | locus YHR027C, strain rpn1, stronger effect = lower value 0.983 | locus YHR030C, strain SLT2, stronger effect = lower value 0.993 and 0.982 | locus YHR079C, strain IRE1 (second series), stronger effect = lower value 0.982 | locus YHR079C, strain IRE1, stronger effect = lower value 0.989 | locus YHR094C, strain hxt1, stronger effect = lower value 0.973 | locus YHR129C, strain ARP1, stronger effect = lower value 0.994 | locus YHR142W, strain chs7, stronger effect = lower value 0.963 | locus YHR200W, strain rpn10, stronger effect = lower value 0.978 | locus YIL066C, strain RNR3, stronger effect = lower value 0.983 | locus YIL073C, strain SPO22, stronger effect = lower value 0.94 | locus YIL125W, strain kgd1, stronger effect = lower value 0.988 | locus YIR030C, strain dcg1, stronger effect = lower value 0.994 | locus YJL092W, strain hpr5, stronger effect = lower value 0.989 | locus YJL095W, strain BCK1 (second series), stronger effect = lower value 0.979 | locus YJL095W, strain BCK1, stronger effect = lower value 0.987 and 0.995 | locus YJL115W, strain asf1, stronger effect = lower value 0.966 | locus YJL129C, strain trk1, stronger effect = lower value 0.958 | locus YJL134W, strain LCB3, stronger effect = lower value 1 | locus YJL154C, strain vps35, stronger effect = lower value 0.963 | locus YJL164C, strain tpk1, stronger effect = lower value 1.01 | locus YJL166W, strain qcr8, stronger effect = lower value 0.978 | locus YJL168C, strain set2, stronger effect = lower value 0.992 | locus YJL187C, strain SWE1 (second series), stronger effect = lower value 0.988 | locus YJL187C, strain SWE1, stronger effect = lower value 0.964 | locus YJR043C, strain POL32, stronger effect = lower value 0.998 | locus YJR066W, strain TOR1, stronger effect = lower value 0.948
